PubChem BioAssay (Tox21)
Where “and” joins values, the source holds several entries; their conditions need not be identical. Equal values may be shown once. Results filed as inconclusive are left out. Entries that show only a call come without a potency. Some compounds were tested as several samples or in several runs, with calls that do not always agree. Calls of active or inactive are those of the source. Unless noted, calls come from the whole dose curve; as a rule, active = well fitted curve in the direction sought with a large enough effect in the repeat runs; inconclusive = weak or mixed curves; inactive = no such curve, though single readings can be large; an effect the other way counts as inactive or inconclusive.

Key:
[1] = qHTS assay to identify small molecule antagonists of the estrogen related receptor (ERR) signaling pathway from Tox21 library - cell viability counter screen (AID 1224834); note: nearly all actives have a fitted effect of over 30% in size; note: potency is the fitted concentration of half-maximal effect
Outline: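 ERR reporter cells were plated 6 h before compound addition, then exposed to test compounds in DMSO for 17.5 h at 37 C. Viability was read as CellTiter-Fluor fluorescence after a 30-minute incubation at 37 C.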

[2] = molecular target: Luciferin 4-monooxygenase (Photinus pyralis) (UniProt P08659); test: qHTS assay to identify small molecule inhibitors of firefly luciferase (AID 1224835); note: nearly all actives have a fitted effect of over 25% in size; note: potency is the fitted concentration of half-maximal effect
Chain of Luciferin 4-monooxygenase (Photinus pyralis) (P08659 whole entry, looked up): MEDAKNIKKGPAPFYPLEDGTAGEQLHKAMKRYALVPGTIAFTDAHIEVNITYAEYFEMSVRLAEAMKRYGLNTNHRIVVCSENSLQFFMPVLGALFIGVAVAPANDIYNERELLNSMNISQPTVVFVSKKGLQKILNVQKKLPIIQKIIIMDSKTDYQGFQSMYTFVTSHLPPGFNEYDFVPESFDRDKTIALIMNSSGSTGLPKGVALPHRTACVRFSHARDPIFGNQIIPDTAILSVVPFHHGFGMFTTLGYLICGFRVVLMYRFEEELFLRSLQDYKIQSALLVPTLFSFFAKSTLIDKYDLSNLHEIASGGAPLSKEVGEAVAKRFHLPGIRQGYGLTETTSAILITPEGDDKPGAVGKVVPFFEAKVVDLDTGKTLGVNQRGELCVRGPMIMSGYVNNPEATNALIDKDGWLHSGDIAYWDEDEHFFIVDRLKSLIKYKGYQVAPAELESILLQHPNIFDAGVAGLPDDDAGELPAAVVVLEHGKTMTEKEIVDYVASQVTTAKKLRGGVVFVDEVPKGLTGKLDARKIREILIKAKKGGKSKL
Outline: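 Quantitative HTS format; KM concentrations of both substrates. Purified P. pyralis FLuc activity quantified from luminescence images.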

[3] = qHTS assay to identify small molecule antagonists of the constitutive androstane receptor (CAR) signaling pathway - cell viability counter screen (AID 1224837); note: nearly all actives have a fitted effect of over 45% in size; note: potency is the fitted concentration of half-maximal effect
Outline: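 HepG2 cells stably expressing hCAR and a CYP2B6-2.2kb reporter were plated and pre-incubated 4 hr at 37 C/5% CO2, then given compounds at 15 concentrations plus 50 nM CITCO (final). After 23 hr, viability was read by CellTiter-Fluor fluorescence.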

[4] = molecular target: Nuclear receptor subfamily 1 group I member 3 (Homo sapiens) (UniProt Q14994); test: qHTS assay to identify small molecule antagonists of the constitutive androstane receptor (CAR) signaling pathway (AID 1224838); note: nearly all actives have a fitted effect of over 40% in size; note: potency is the fitted concentration of half-maximal effect
Chain of Nuclear receptor subfamily 1 group I member 3 (Homo sapiens) (Q14994 whole entry, looked up): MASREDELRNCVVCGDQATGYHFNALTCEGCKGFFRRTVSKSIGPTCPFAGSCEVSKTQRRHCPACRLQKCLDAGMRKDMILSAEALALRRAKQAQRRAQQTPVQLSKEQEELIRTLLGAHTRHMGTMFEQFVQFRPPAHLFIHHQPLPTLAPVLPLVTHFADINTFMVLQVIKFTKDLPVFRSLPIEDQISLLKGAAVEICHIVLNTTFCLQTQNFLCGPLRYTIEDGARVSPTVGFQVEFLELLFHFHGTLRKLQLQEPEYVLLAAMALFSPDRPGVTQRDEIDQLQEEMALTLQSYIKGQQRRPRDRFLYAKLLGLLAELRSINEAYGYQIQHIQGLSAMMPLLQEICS
Outline: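 HepG2 cells stably co-transfected with hCAR and a CYP2B6-2.2kb luciferase reporter were seeded 4 h before compound addition at 15 concentrations. Cells were stimulated with 50 nM CITCO (final) for 24 h at 37 C; luciferase luminescence was then read.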

[5] = qHTS assay to identify small molecule antagonists of the estrogen related receptor signaling pathway with the pleiotropic PPARgamma coactivator (PGC) from Tox21 10K library - cell viability counter screen (AID 1224840; active = well fitted cell-killing curve with a large enough effect in the repeat runs, not every such curve was filed as active; note: nearly all actives have a fitted effect of over 40% in size; note: potency is the fitted concentration of half-maximal effect)
Outline: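 PGC/ERR cells were seeded at 2,000 cells/well and left 6 hours at 37 C/5% CO2 before pin-tool addition of compounds in DMSO. After 17.5 hours at 37 C, CellTiter-Fluor was added and fluorescence read 30 minutes later.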

[6] = molecular target: Thyrotropin receptor (Homo sapiens) (UniProt P16473); test: qHTS assay to identify small molecule agonists of the thyroid stimulating hormone receptor (TSHR) signaling pathway (AID 1224843; calls by dose curve; note: nearly all actives have a fitted effect of over 45% in size)
Chain of Thyrotropin receptor (Homo sapiens) (P16473 whole entry, looked up): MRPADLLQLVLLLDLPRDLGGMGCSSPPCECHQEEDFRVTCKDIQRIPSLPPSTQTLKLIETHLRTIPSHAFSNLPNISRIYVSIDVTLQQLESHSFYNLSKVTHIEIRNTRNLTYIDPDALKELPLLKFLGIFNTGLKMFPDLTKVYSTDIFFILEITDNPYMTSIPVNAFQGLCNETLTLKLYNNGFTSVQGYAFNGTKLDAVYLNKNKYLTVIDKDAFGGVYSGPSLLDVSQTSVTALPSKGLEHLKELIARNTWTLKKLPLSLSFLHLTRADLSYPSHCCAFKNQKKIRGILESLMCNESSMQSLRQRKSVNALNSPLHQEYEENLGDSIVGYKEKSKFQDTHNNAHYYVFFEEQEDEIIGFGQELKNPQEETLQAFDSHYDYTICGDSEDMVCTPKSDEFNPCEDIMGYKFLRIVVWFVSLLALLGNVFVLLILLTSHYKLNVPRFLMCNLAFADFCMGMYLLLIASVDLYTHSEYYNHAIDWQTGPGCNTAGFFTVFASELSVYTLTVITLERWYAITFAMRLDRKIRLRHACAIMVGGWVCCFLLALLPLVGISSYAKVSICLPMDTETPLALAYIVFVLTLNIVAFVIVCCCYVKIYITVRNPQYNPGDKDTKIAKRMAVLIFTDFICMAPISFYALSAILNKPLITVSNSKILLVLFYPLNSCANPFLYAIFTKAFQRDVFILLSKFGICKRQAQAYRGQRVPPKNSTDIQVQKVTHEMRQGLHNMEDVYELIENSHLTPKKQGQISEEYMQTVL
Outline: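 Cell line HEK293 with TSHR; density 800/well. Exposure 30 min RT. Readout HTRF cAMP (cAMP-d2/anti-cAMP-cryptate), 1 h RT before reading.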

[7] = qHTS assay to identify small molecule agonists of the hypoxia (HIF-1) signaling pathway - cell viability counter screen (AID 1224844; calls by dose curve; note: nearly all actives have a fitted effect of over 50% in size; note: potency is the fitted concentration of half-maximal effect)
Outline: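 HRE-bla ME-180 cells in medium with 0.5% dialyzed FBS were preincubated 5 hrs at 37C, exposed to compounds for 17 hrs, then viability was read as CellTiter-Glo luminescence after 30 min at room temperature, in the reporter wells.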

[8] = qHTS assay to identify small molecule agonists of H2AX (AID 1224845; active = well fitted activation curve with a large enough effect in the signal ratio in the repeat runs, not every such curve was filed as active; the % refers to the signal ratio; note: potency is the fitted concentration of half-maximal effect)
Outline: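 Wild-type CHO-K1 cells plated overnight, then exposed 3 hr at 37C to compounds at 15 concentrations (0.76% DMSO). Lysed, then HTRF anti-pH2AX(S139)-cryptate/anti-H2AX-d2 detection after 24 hr at room temperature; emissions 665 and 620 nm.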

[9] = qHTS assay to identify small molecule agonists of the hypoxia (HIF-1) signaling pathway (AID 1224846; active = well fitted activation curve with a large enough effect in the signal ratio in the repeat runs, not every such curve was filed as active; the % refers to the signal ratio)
Outline: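 HRE-bla ME-180 cells (beta-lactamase reporter under hypoxia response element) were plated at 2,000 cells/well in medium with 0.5% dialyzed FBS, rested 5 hrs, then given compounds in DMSO for 17 hrs at 37C, 5% CO2. Reporter induction was read with CCF4-AM FRET substrate.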

[10] = qHTS assay to identify small molecule agonists of H2AX - cell viability counter screen (AID 1224847; calls by dose curve; note: nearly all actives have a fitted effect of over 30% in size; note: potency is the fitted concentration of half-maximal effect)
Outline: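 CHO-K1 wt, 1000 cells/well, o/n 37C; cpds 15 conc, 3 h 37C, 0.76% DMSO; CellTiter-Glo, 30 min RT, luminescence.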

[11] = qHTS RealTime-Glo MT Cell Viability Assay in HepG2 cells - 24 hour (AID 1224867); note: nearly all actives have a fitted effect of over 50% in size; note: potency is the fitted concentration of half-maximal effect
Outline: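 Cells + NanoLuc/prosubstrate dispensed (600 cells/well) → 5 h at 37 C/5% CO2 → compounds in DMSO transferred → 40 h incubation at 37 C, luminescence read at 0, 8, 16, 24, 32, 40 h.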

[12] = A CellTox Green Cytotoxicity Assay to monitor cytotoxicity in HEK293 cells - 0 hour (AID 1224869); note: nearly all actives have a fitted effect of over 50% in size
Outline: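 HEK293 cells premixed with CellTox Green dye were seeded at 600 cells/well and left 5 h at 37 C/5% CO2 before pin transfer of 23 nL compound in DMSO. Fluorescence from dye bound to dead-cell DNA was read during 40 h treatment.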

[13] = molecular target: Nuclear receptor subfamily 1 group I member 3 (Homo sapiens) (UniProt Q14994); test: qHTS assay to identify small molecule agonists of the constitutive androstane receptor (CAR) signaling pathway (AID 1224839); note: nearly all actives have a fitted effect of over 15% in size; note: potency is the fitted concentration of half-maximal effect;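 for activation: HepG2 cells stably carrying human CAR and a CYP2B6 luciferase reporter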
Outline: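 Luminescence read-out (ONE-Glo, 30 min, room temperature) from double-stable HepG2-CYP2B6-hCAR cells exposed 24 h to 15-point compound series in presence of 0.75 uM PK11195 final.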

[14] = qHTS assay to identify small molecule antagonists of the estrogen related receptor signaling pathway with the pleiotropic PPARgamma coactivator (PGC) from Tox21 10K library (AID 1224841; call rule not given here; note: actives are mostly falling curves and most rising ones were filed inactive; nearly all actives have a fitted effect of over 50% in size; note: potency is the fitted concentration of half-maximal effect)
Outline: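 PGC/ERR reporter cells were seeded at 2,000 cells/well and held 6 hours at 37 C/5% CO2 before pin-tool addition of compounds in DMSO. After 18 hours at 37 C, One-Glo was added and luminescence read after 30 minutes at room temperature.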

[15] = qHTS assay to identify small molecule agonists of the estrogen related receptor signaling pathway with the pleiotropic PPARgamma coactivator (PGC) from Tox21 10K library (AID 1224842); note: nearly all actives have a fitted effect of over 15% in size; note: potency is the fitted concentration of half-maximal effect
Outline: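 PGC/ERR reporter cells (NTP line) were seeded 2,000 per well, rested 6 h at 37 C/5% CO2, then pin-dosed with compounds in DMSO for 18 h at 37 C; luciferase read by One-Glo luminescence after 30 min at room temperature.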

[16] = qHTS assay to identify small molecule antagonists of the estrogen related receptor (ERR) signaling pathway from Tox21 library (AID 1224848); note: nearly all actives have a fitted effect of over 50% in size; note: potency is the fitted concentration of half-maximal effect
Outline: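 Screening used an ERR reporter line supplied by NTP, exposed for 18 h at 37 C to library compounds delivered in DMSO. Signal was luciferase luminescence developed with ONE-Glo at room temperature for 30 min.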

[17] = qHTS assay to identify small molecule agonists of the estrogen related receptor (ERR) signaling pathway from Tox21 library (AID 1224849; calls by dose curve; note: nearly all actives have a fitted effect of over 15% in size); conditions: ERR reporter cell line, ONE-Glo luciferase, 18 h
Outline: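 ERR reporter cell line (NTP) seeded, rested 6 h at 37 C/5% CO2, then pinned with Tox21 compounds in DMSO. After 18 h at 37 C, ONE-Glo luciferase luminescence was read following 30 min at room temperature.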

[18] = qHTS RealTime-Glo MT Cell Viability Assay in HEK293 cells - 32 hour (AID 1224868); note: nearly all actives have a fitted effect of over 50% in size; note: potency is the fitted concentration of half-maximal effect
Outline: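 Tox21 10K qHTS, HEK293, 600 cells/well, RealTime-Glo reagent co-dispensed with cells; 5 h preincubation, compound by pintool, 37 C, luminescence at 0–40 h.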

[19] = qHTS assay to identify small molecule agonists of the constitutive androstane receptor (CAR) signaling pathway - cell viability counter screen (AID 1224836); note: nearly all actives have a fitted effect of over 45% in size
Outline: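 Viability read-out: CellTiter-Fluor fluorescence after 23 h compound exposure at 37 C/5% CO2 in double-stable HepG2-CYP2B6-hCAR cells, with PK11195 present at 0.75 uM final; compounds tested in 15-point titration.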

Compound	Potency [1]	Potency [2]	Potency [3]	Potency [4]	Potency [5]	Potency [6]	Potency [7]	Potency [8]	outcome [9]	Potency [10]	Potency [11]	Potency [12]	Potency [13]	Potency [14]	Potency [15]	Potency [16]	activity change, positive = activation ([17]; at 42.5 µM (top of the series))	activity change, positive = activation ([17]; at 92.4 µM (top of the series))	Potency [18]	Potency [19]
CC1(C)C(C=C(Cl)Cl)C1C(=O)OC(C#N)c1cccc(Oc2ccccc2)c1 (centres undefined)	inactive	inactive	inactive	inactive	inactive	inactive	inactive	inactive	inactive	inactive	inactive	inactive	–	–	–	–	–	–	–	–
COP(=S)(OC)Oc1ccc([N+](=O)[O-])cc1	–	–	inactive	inactive	–	inactive	inactive	inactive	inactive	inactive	inactive	inactive	inactive	–	–	–	–	–	–	–
CCOP(=S)(OCC)O/N=C(\C#N)c1ccccc1	inactive	inactive	inactive	–	inactive	inactive	inactive	inactive	inactive	inactive	inactive	inactive	–	inactive	inactive	inactive	3.78% (inactive)	4.34% (inactive)	inactive	–
c1ccc(P(c2ccccc2)c2ccccc2)cc1	inactive	inactive	inactive	inactive	inactive	inactive	–	inactive	inactive	inactive	inactive	inactive	–	–	–	–	–	–	–	–
CC(C)(c1cc(Cl)c(O)c(Cl)c1)c1cc(Cl)c(O)c(Cl)c1	inactive	inactive	inactive	–	inactive	inactive	–	inactive	–	inactive	inactive	inactive	–	inactive	inactive	inactive	–	-0.444% (inactive) and -2.89% (inactive)	–	–
O=C(NC(=O)c1c(F)cccc1F)Nc1ccc(Cl)cc1	inactive	inactive	inactive	inactive	inactive	inactive	inactive	inactive	inactive	inactive	inactive	inactive	inactive and 1.22 µM (active)	–	–	–	–	–	–	–
Oc1c(Cl)c(Cl)c(Cl)c(Cl)c1Cl	inactive	34.9 µM (active) and inactive	inactive	inactive	inactive	inactive	inactive	inactive	inactive	88 µM (active)	inactive	inactive	21.2 µM (active) and 15.4 µM (active)	–	–	–	–	–	–	–
O=C1C=CC(=O)C=C1	inactive	31.9 µM (active) and 22.4 µM (active)	inactive	inactive	inactive	inactive	49.2 µM (active) and 49 µM (active)	inactive	–	inactive	inactive	inactive	inactive	–	–	–	–	–	inactive	–
CCN(CC)N=O	inactive	inactive	inactive	–	inactive	inactive	inactive	inactive	inactive	inactive	inactive	inactive	–	inactive	inactive	inactive	–	0.678% (inactive)	inactive	–
Oc1cc(Cl)ccc1Oc1ccc(Cl)cc1Cl	24.9 µM (active) and 29.8 µM (active)	inactive	–	55.8 µM (active) and inactive	24.9 µM (active)	–	50.1 µM (active) and inactive	inactive	–	51.7 µM (active) and 43.8 µM (active)	42.2 µM [cytotoxic] (active) and 23.9 µM (active)	inactive	inactive	33.2 µM (active)	inactive	11.1 µM (active) and 18.8 µM (active)	-45.8% (inactive)	-47.1% (inactive)	20 µM (active)	–
CCC(C)c1cc([N+](=O)[O-])cc([N+](=O)[O-])c1O (centres undefined)	inactive and 19.3 µM (active)	inactive	–	inactive	inactive and 17.2 µM (active)	inactive	inactive	inactive	inactive	inactive and 28.4 µM (active)	inactive	inactive	inactive	inactive and 10.9 µM (active)	inactive	inactive and 13.7 µM (active)	–	-0.756% (inactive) and -61% (inactive)	inactive	–
Cc1ccc2c(c1N)C(=O)c1ccccc1C2=O	30.3 µM (active)	3.95 µM (active) and 5.64 µM (active)	–	inactive	inactive	inactive	inactive	inactive	inactive	inactive	inactive	inactive	4.28 µM (active) and 7.7 µM (active)	inactive	19.1 µM (active) and 9.69 µM (active)	inactive	–	82.1% (active) and 70.5% (active)	–	–
O=C(O)CC[N+](=O)[O-]	inactive	inactive	inactive	–	inactive	–	inactive	inactive	–	inactive	inactive	inactive	–	–	–	–	–	–	–	–
CCOC(=S)S	inactive	–	32.6 µM (active)	24.3 µM (active) and 36.6 µM (active)	–	inactive	–	28.4 µM (active)	–	–	inactive	inactive	inactive	inactive	inactive	73 µM (active)	–	-20.1% (inactive) and -29.8% (inactive)	–	inactive
